Test system: Plasmodium falciparum
Assay: GSK_TCMDC: Inhibition of Plasmodium falciparum Dd2 in whole red blood cells, using parasite LDH activity as an index of growth. Test compounds present at 2uM
Format: functional

SMILES	Inhibition [%]
CCCCCC(=O)N1CCOC(CCN2CCc3c(c4ccccc4n3C)C2)(c2ccc(Cl)c(Cl)c2)C1 (configuration not stated)	80
N#Cc1cncc(-c2nc3c(N4CCC(N5CCCC5)CC4)cccc3n2CCNCc2ccccc2)c1.O=C(O)C(F)(F)F	58
CCCCCC(C)N/C(=N/c1ccccc1Br)Nc1ccc([N+](=O)[O-])cc1O (configuration not stated)	98
O=C(/C=C/c1ccc(Cl)c(Cl)c1)NCCCCCN1CCCN(C(=O)Nc2ccc(Br)cc2)CC1	0
Br.C=CCN1Cc2c(O)cccc2C(c2ccc(O)c(O)c2)C1 (configuration not stated)	6
COc1ccc2[nH]ccc(=NN=Cc3cccc(Cl)c3)c2c1	99
COc1ccc(C(=O)CCC(=O)N(Cc2ccc(-c3ccc(CNCCc4ccc(S(C)(=O)=O)cc4)cn3)cc2)Cc2ccc3c(c2)OCO3)cc1F.O=C(O)C(F)(F)F	41
CC(=O)c1c(C)[nH]c(C(=O)Nc2ccc(-c3nc4ccc(C)cc4s3)cc2)c1C	40
O=C(Nc1ccc(Cl)c(Cl)c1)N(Cc1ccccc1Br)C1CCNCC1	8
CCC(C)NC(=O)Nc1ccc(-c2cccc(-c3nc4cc(C(F)(F)F)ccc4[nH]3)c2)cc1 (configuration not stated)	0
Cc1cccc2[nH]c(-c3cc(-c4cn[nH]c4)cnc3N)nc12	93
O=C(Nc1ccc(Cl)c(Cl)c1)N1CCC(CNCc2cccc([N+](=O)[O-])c2)CC1.O=C(O)C(F)(F)F	6
Cc1cc(N2CCCC2)nc(NC(=N)Nc2cccc(C(F)(F)F)c2)n1	100
CC(C)C[C@@H](/C=N/N1CC(=O)NC1=O)NC(=O)[C@H](CC(C)C)NC(=O)c1ccc(OCCN2CCOCC2)cc1	79
N#Cc1ccc(N2CCN(Cc3ccc(-c4ccc(-c5nc6cc(C(F)(F)F)ccc6[nH]5)s4)cc3)CC2)nc1.O=C(O)C(F)(F)F	73
CC(C)CNCc1cccc(-c2ccc(CNc3ccc4ncccc4c3)cc2)c1.O=C(O)C(F)(F)F	32

SMILES	Inhibition [%]
O=C(Nc1cccc([N+](=O)[O-])c1)N(Cc1ccc(Cl)c(Cl)c1)C1CCNCC1	0
N#Cc1ccc(-c2ccc(C(=O)NCCCCN3CCC(c4ccc5c(c4OCC(N)=O)CCCC5)CC3)cc2)cc1	23
CC1CN(Cc2cccc(-c3ccc(-c4nc5cc(F)ccc5[nH]4)cc3)c2)CC(C)O1.O=C(O)C(F)(F)F (configuration not stated)	88
COC(=O)c1cccc(CNCc2ccc(-c3ccc(-c4nc5ccccc5[nH]4)s3)cc2)c1.O=C(O)C(F)(F)F	79
O=C(NCCNc1ccnc(Nc2ccc(F)cc2)n1)c1cc2ccccc2s1	34
O=C(NC1CCCCC1)N(CCCn1ccnc1)Cc1csc(-c2ccc(CNCc3ccccc3)cc2)n1.O=C(O)C(F)(F)F	48
O=C(Nc1cccc(CN2CCN(C(=O)c3cccs3)CC2)c1)c1cccs1.O=C(O)C(F)(F)F	91
Cc1cccc2nc(-c3ccc(-c4ccc(NC(=O)Nc5ccsc5)cc4)cc3)[nH]c12	70
Cl.O=C(Nc1ccccc1)c1cccc(Nc2nccc(Nc3ccc(Oc4ccccc4)cc3)n2)c1	11
Cc1cc(NC(=O)c2cccs2)ccc1OC1CCN(Cc2ccccc2)C1.O=C(O)C(F)(F)F (configuration not stated)	87
O=C(Nc1nc(-c2cc(F)ccc2F)cs1)c1cncc(Br)c1	3
Oc1ccc(-c2nc3c4cc(I)ccc4c4ccc(I)cc4c3[nH]2)cc1	51
Cc1cc(N2CCOCC2)nc(Nc2ccc(NC(=O)Nc3ccc(F)cc3)cc2)n1	34
Cc1cccn2c(=O)c3cc(C(=O)NCCc4ccccc4)c(=N)n(CCCOC(C)C)c3nc12	40
CC(C)C[C@H](NC(=O)c1cc(-c2ccc(C(C)(C)C)cc2)no1)C(=O)O.CC(C)C[C@H](NC(=O)c1conc1-c1ccc(C(C)(C)C)cc1)C(=O)O	6
FC(F)(F)c1ccc(NC(=S)N2CCC(CCN3CCC(c4c[nH]c5ccccc45)CC3)CC2)cc1	37

Test system: HepG2
Assay: GSK_TCMDC: Percent inhibition of human HepG2 cell line. Test compounds present at 10uM.
Format: functional

SMILES	Inhibition [%]
COc1cc(OC)c2c(C)cc(NCCCn3ccnc3)nc2c1	6
O=C(NCCN1CCCC1)N1CCCN(c2ncnc3cc(-c4ccc(Cl)cc4)sc23)CC1.O=C(O)C(F)(F)F	13
O=C(N[C@@H](Cc1ccccc1)C(=O)NC1CCCCC1)c1ccc(O)c(-c2cccc(C(F)(F)F)c2)c1	11
O=C(/C=C/c1ccc(Cl)c(Cl)c1)NCCCCCN1CCC(NC(=S)Nc2cccc(Cl)c2)CC1	24
O=C(Nc1cccc(CN2CCCN(Cc3ccc4c(c3)OCO4)CC2)c1)c1ccc(Cl)c(Cl)c1.O=C(O)C(F)(F)F	34
Cc1cc(CNCCCCCNCc2cccc([N+](=O)[O-])c2)ccc1O	14
CC(C)(C)c1ccc(CN2CCC(CNC(=O)c3cc(-c4ccccc4F)cs3)C2)cc1.O=C(O)C(F)(F)F (configuration not stated)	46
O=C(Nc1cccc(CN2CCCN(CCc3ccccc3)CC2)c1)c1cc2ccccc2s1.O=C(O)C(F)(F)F	37
CCCCCC(=O)N1CCOC(CCN2CCc3c(c4ccccc4n3C)C2)(c2ccc(Cl)c(Cl)c2)C1 (configuration not stated)	24
N#Cc1cncc(-c2nc3c(N4CCC(N5CCCC5)CC4)cccc3n2CCNCc2ccccc2)c1.O=C(O)C(F)(F)F	3
CCCCCC(C)N/C(=N/c1ccccc1Br)Nc1ccc([N+](=O)[O-])cc1O (configuration not stated)	0
O=C(/C=C/c1ccc(Cl)c(Cl)c1)NCCCCCN1CCCN(C(=O)Nc2ccc(Br)cc2)CC1	38
Br.C=CCN1Cc2c(O)cccc2C(c2ccc(O)c(O)c2)C1 (configuration not stated)	0
COc1ccc2[nH]ccc(=NN=Cc3cccc(Cl)c3)c2c1	1
COc1ccc(C(=O)CCC(=O)N(Cc2ccc(-c3ccc(CNCCc4ccc(S(C)(=O)=O)cc4)cn3)cc2)Cc2ccc3c(c2)OCO3)cc1F.O=C(O)C(F)(F)F	13
CC(=O)c1c(C)[nH]c(C(=O)Nc2ccc(-c3nc4ccc(C)cc4s3)cc2)c1C	11
O=C(Nc1ccc(Cl)c(Cl)c1)N(Cc1ccccc1Br)C1CCNCC1	13
CCC(C)NC(=O)Nc1ccc(-c2cccc(-c3nc4cc(C(F)(F)F)ccc4[nH]3)c2)cc1 (configuration not stated)	45
Cc1cccc2[nH]c(-c3cc(-c4cn[nH]c4)cnc3N)nc12	37
O=C(Nc1ccc(Cl)c(Cl)c1)N1CCC(CNCc2cccc([N+](=O)[O-])c2)CC1.O=C(O)C(F)(F)F	13

SMILES	Inhibition [%]
Cc1cc(N2CCCC2)nc(NC(=N)Nc2cccc(C(F)(F)F)c2)n1	33
CC(C)C[C@@H](/C=N/N1CC(=O)NC1=O)NC(=O)[C@H](CC(C)C)NC(=O)c1ccc(OCCN2CCOCC2)cc1	11
N#Cc1ccc(N2CCN(Cc3ccc(-c4ccc(-c5nc6cc(C(F)(F)F)ccc6[nH]5)s4)cc3)CC2)nc1.O=C(O)C(F)(F)F	13
CC(C)CNCc1cccc(-c2ccc(CNc3ccc4ncccc4c3)cc2)c1.O=C(O)C(F)(F)F	13
O=C(Nc1cccc([N+](=O)[O-])c1)N(Cc1ccc(Cl)c(Cl)c1)C1CCNCC1	17
N#Cc1ccc(-c2ccc(C(=O)NCCCCN3CCC(c4ccc5c(c4OCC(N)=O)CCCC5)CC3)cc2)cc1	21
CC1CN(Cc2cccc(-c3ccc(-c4nc5cc(F)ccc5[nH]4)cc3)c2)CC(C)O1.O=C(O)C(F)(F)F (configuration not stated)	45
COC(=O)c1cccc(CNCc2ccc(-c3ccc(-c4nc5ccccc5[nH]4)s3)cc2)c1.O=C(O)C(F)(F)F	20
O=C(NCCNc1ccnc(Nc2ccc(F)cc2)n1)c1cc2ccccc2s1	0
O=C(NC1CCCCC1)N(CCCn1ccnc1)Cc1csc(-c2ccc(CNCc3ccccc3)cc2)n1.O=C(O)C(F)(F)F	5
O=C(Nc1cccc(CN2CCN(C(=O)c3cccs3)CC2)c1)c1cccs1.O=C(O)C(F)(F)F	0
Cc1cccc2nc(-c3ccc(-c4ccc(NC(=O)Nc5ccsc5)cc4)cc3)[nH]c12	49
Cl.O=C(Nc1ccccc1)c1cccc(Nc2nccc(Nc3ccc(Oc4ccccc4)cc3)n2)c1	6
Cc1cc(NC(=O)c2cccs2)ccc1OC1CCN(Cc2ccccc2)C1.O=C(O)C(F)(F)F (configuration not stated)	7
O=C(Nc1nc(-c2cc(F)ccc2F)cs1)c1cncc(Br)c1	16
Oc1ccc(-c2nc3c4cc(I)ccc4c4ccc(I)cc4c3[nH]2)cc1	0
Cc1cc(N2CCOCC2)nc(Nc2ccc(NC(=O)Nc3ccc(F)cc3)cc2)n1	35
Cc1cccn2c(=O)c3cc(C(=O)NCCc4ccccc4)c(=N)n(CCCOC(C)C)c3nc12	19
CC(C)C[C@H](NC(=O)c1cc(-c2ccc(C(C)(C)C)cc2)no1)C(=O)O.CC(C)C[C@H](NC(=O)c1conc1-c1ccc(C(C)(C)C)cc1)C(=O)O	3
FC(F)(F)c1ccc(NC(=S)N2CCC(CCN3CCC(c4c[nH]c5ccccc45)CC3)CC2)cc1	44

— ChEMBL document CHEMBL1157539, “Thousands of chemical starting points for antimalarial lead identification” (Nature, 2010)
